# Compound activity: PubChem, National Center for Advancing Translational Sciences (NCATS)
# KB-3-1 cytotox – kills parental KB-3-1 adenocarcinoma cells. AID 1347075. KB-3-1 viability, CellTiter-Glo ATP luminescence, 72 h. Potency, µM (doses to about 46.1 µM), most hits filed as cytotoxic. hit rate 1.4% among 400,000; further: on the % scale 0 is the no-effect control and ±100 the full control effect; nearly all actives have a fitted effect of over 60% in size
#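 Multi-concentration cytotoxicity screen in KB-3-1 cells grown in DMEM lacking phenol red with 10% FBS. After 72 h at 37 °C with compound, ATP-dependent luminescence was recorded.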
# PINK1 modulator – modulators of PINK1 expression. PINK1 immunofluorescence, high-content cytometry, 24 h. Potency, µM (highest dose often 76.6 µM), for the others: at the highest dose activation (PINK1 increase), most hits filed as activators. hit rate 0.2% among 410,000; active means well fitted activation curve with a large enough effect; inconclusive means small, poorly fitted or top-dose-only effect; cell line not stated here; further: % of control where 0% means no effect; nearly all actives have a fitted effect of over 65% in size
#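 Stable cell line treated 24 h with compounds at 5 concentrations (CCCP controls), then fixed and immunostained for PINK1 plus nuclear and cell stains; PINK1 immunofluorescence quantified by laser-scanning microplate cytometry.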
# TSG101-PTAP inh – blocks PTAP/TSG101 interaction to inhibit HIV-1 budding | 340,000 tested, under 10 active | Q99816 | Fluorescence polarization, FITC-PTAP peptide / Tsg101 binding | Potency, µM (series often up to 115 µM), for inactives: at the top dose activity change, negative = inhibition, actives largely listed as inhibitors; active means well fitted inhibition curve with a large enough effect in the main read-out, with a control signal flat, not every such curve was filed as active; inconclusive means small, poorly fitted or top-dose-only effect, or effect the other way, or a change in a side signal; inactive means no such curve, though single readings can be large or run the other way; further: % of control where 0% means no effect
# Target sequence (Q99816 whole entry, looked up): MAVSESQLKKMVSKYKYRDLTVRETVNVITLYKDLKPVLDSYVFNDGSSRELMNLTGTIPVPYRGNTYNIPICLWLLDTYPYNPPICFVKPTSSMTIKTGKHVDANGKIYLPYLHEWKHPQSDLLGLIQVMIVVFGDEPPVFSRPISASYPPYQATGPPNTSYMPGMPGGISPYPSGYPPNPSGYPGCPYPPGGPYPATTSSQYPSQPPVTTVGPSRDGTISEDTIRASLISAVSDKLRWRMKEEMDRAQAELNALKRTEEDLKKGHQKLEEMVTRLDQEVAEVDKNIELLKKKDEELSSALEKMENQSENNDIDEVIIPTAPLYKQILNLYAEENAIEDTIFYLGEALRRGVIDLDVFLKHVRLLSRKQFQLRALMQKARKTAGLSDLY
#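 FP read-out: FITC-PTAP peptide, 50 nM final, binding Tsg101 binding domain, 10 uM final; 20 min, r.t.; 10 mM HEPES pH 7.5, 0.15 M NaCl, 0.01% Tween 20, 3 mM EDTA, 0.1 mM TCEP.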
# MCF10A rereplic – induces DNA re-replication in MCF 10a normal breast cells | MCF 10A DNA re-replication, Hoechst nuclear intensity, 48 h | Potency, µM (highest dose often 46.1 µM), for the others: at the top dose activity, positive = re-replication, hits mostly activators | hit rate 2.9% among 350,000 | AID 624296; further: % of control where 0% means no effect; nearly all actives have a fitted effect of over 50% in size
# SW480 rereplic – inducers of DNA re-replication in SW480 colon cancer cells; SW480 DNA re-replication, Hoechst DNA content imaging, 48 h; Potency, µM (doses to about 46.1 µM), for the others: at the highest dose re-replication activation, actives largely listed as activators; hit rate 1.8% among 340,000; further: % of control where 0% means no effect; nearly all actives have a fitted effect of over 55% in size
#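 SW480 cells exposed to compounds for 48 hr at 37 C, 5% CO2, then Hoechst-stained 40 min. Nuclear DNA content imaged by fluorescence scanning (405 nm excitation, 500-530 nm emission); re-replication scored as increased high-intensity nuclei.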
# KB-V1 MDR tox – KB-V1 MDR subline cytotoxicity; AID 1347076; KB-V1 MDR cells viability, CellTiter-Glo, 72 h; hit rate 3.4% among 400,000; Potency, µM (series often up to 46.1 µM), most hits filed as cytotoxic; further: on the % scale 0 is the no-effect control and ±100 the full control effect; nearly all actives have a fitted effect of over 60% in size
#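 Following 72 h at 37 degrees C with compound, KB-V1 cell viability was read by CellTiter-Glo luminescence, medium being phenol-red-free DMEM plus 10% FBS; concentration-response parameters came from normalized, curve-fitted qHTS data.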
# Active calls of the source: *; i = inactive; ? = inconclusive; · = not tested or not shown; [ ] = remark or other dose. An excerpt weighted towards active compounds, which were near 6.8% of everything screened. Unless noted, the call rests on the fitted dose curve; in most records, active means well fitted curve in the direction sought with a large enough effect; inconclusive means small, poorly fitted or top-dose-only effect, or another doubt; inactive means no such curve, though single readings can be large; an effect the other way counts as inactive or inconclusive. Potency means the concentration at half of the fitted maximal effect.
SMILES,KB-3-1 cytotox,PINK1 modulator,TSG101-PTAP inh,MCF10A rereplic,SW480 rereplic,KB-V1 MDR tox
COc1ccc(C2c3cc4c(cc3OC(NNC(N)=O)C2C)OCO4)cc1 (stereo unspecified),6.5µM*,0%,-3%,?,?,9.2µM*
COc1cccc(N2CCN(C3C4CC5CC(C4)CC3C5)CC2)c1 (stereo unspecified),i,1%,2%,?,-4%,?
CN(C)c1oc(/C=C/c2ccc(F)cc2)nc1C#N,·,-1%,·,·,·,·
CCOc1ccccc1NC(=O)Nc1cc(C(=O)NCc2ccc(C)cc2)ccc1N1CCCC1,i,11%,·,·,·,i
CC1CN(S(=O)(=O)c2ccc(C(=O)NCCCn3ccnc3)cc2)CC(C)O1 (stereo unspecified),i,6%,1%,3.7µM*,5.8µM*,i
N#C/C(=C\c1ccc(Cl)cc1)c1nc2ncccc2[nH]1,i,16%,-1%,?,?,18µM*
COc1cccc(CNc2ncnc3ccc(-c4c(C)noc4C)cc23)c1,i,3%,·,?,-22%,?
COCCOC(=O)c1[nH]c2c(c1C)C(=O)CC(c1ccco1)C2 (stereo unspecified),1.2µM*,9%,-4%,8.2µM*,1µM*,1.2µM*
CCN1CCN(C(=O)c2ccc(Sc3ccccc3Cl)c([N+](=O)[O-])c2)CC1,i,3%,-1%,-29%,6%,13µM*
CCOC(=O)c1c(NC(=O)CCN2CCOCC2)sc2c1CC(C)(C)OC2,i,0%,-5%,?,-2%,16µM*
COc1ccc(-n2c(=O)[nH]c3cc(C(=O)NCCc4ccc(Cl)cc4)ccc3c2=O)cc1OC,i,2%,-1%,15µM*,?,i
Cc1cccc(NC(=O)c2ccc(N(C)C3CCCCC3)c([N+](=O)[O-])c2)n1,?,9%,-1%,18%,1%,2.6µM*
CCC1CN(C(=O)Nc2cccc3c2CCCC3)c2ccccc2O1 (stereo unspecified),·,1%,·,·,·,·
O=C1CC(c2cccc(O)c2)c2c(nc(SCc3ccccc3F)[nH]c2=O)N1 (stereo unspecified),i,1%,·,·,·,i
CCCn1c(-c2ccc(OC)cc2)nc2ccccc21,?,1%,-2%,24%,27%,18µM*
COc1ccc(CCNC(=O)CCCCn2c(=O)c3ccccc3n(CC(=O)Nc3ccccc3C)c2=O)cc1OC,i,2%,·,·,·,?
Cc1cc(C)cc(NC(=O)C(c2ccccc2)N2CCN(CC(=O)NC3CC3)CC2)c1 (stereo unspecified),i,10%,0%,4%,4%,16µM*
Fc1ccc(-c2csc3ncnc(N4CCN(Cc5ccccc5)CC4)c23)cc1,·,1%,-4%,-3%,-1%,·
CCOc1ccc(OCC)c(NS(=O)(=O)c2ccc3c(c2)CCCN3C(C)=O)c1,i,-1%,·,·,·,i
CCCCCCC[n+]1c(/C=C/c2ccc(N(C)C)cc2)sc2ccccc21,i,?,·,·,·,?
Cc1cccc(NC(=S)NNc2ncc(C(F)(F)F)cc2Cl)c1,?,20µM*,0%,24%,4%,15µM*
Cn1c(/C=C/c2ccc(Cl)cc2Cl)c([N+](=O)[O-])c(=O)n(C)c1=O,7.3µM*,2%,-4%,2.9µM*,9.2µM*,?
CNc1ncc(-c2nnnn2-c2ccccc2)c(-c2ccccc2)n1,i,6%,5%,?,15µM*,21µM*
CCC1Sc2ccccc2N(CC(=O)NCc2ccccc2OC)C1=O (stereo unspecified),i,-4%[38.3 µM],-3%,10%,-12%,21µM*
COc1ccc(S(=O)(=O)N(Cc2ccccc2)Cc2nc3ccccc3c(=O)[nH]2)cc1,i,-3%,-1%,15%,-2%,?
CCN1C(=O)c2ccccc2S(=O)(=O)c2ccc(C(=O)NCc3ccccc3)cc21,i,0%,·,·,·,i
O=C(COc1ccccc1)N(Cc1cccnc1)c1nc2ccc(Cl)cc2s1,·,9%,·,·,·,·
